Source: PubChem BioAssay (NCI)
The panel holds about 83,000 compounds, 20% with a hit somewhere; the sample as a whole holds those more often.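 Single-dose data. Exposure time 48 hours. Values below 10 considered active.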 A number with no mark means an inactive call. Activity calls are given as the source filed them.

Legend:
Assay in all cases: NCI-60 one-dose screen, 48 h (100 = growth as untreated, 0 = no growth, -100 = all killed)
Details in all cases: 10 µM unless noted
T-47D breast = tested on: T-47D breast
BT-549 breast = tested on: BT-549 breast
MDA-MB-435 melanoma = tested on: MDA-MB-435 melanoma
SW-620 colon = tested on: SW-620 colon
MCF7 breast = tested on: MCF7 breast
HCT-116 colon = tested on: HCT-116 colon
HCC-2998 colon = tested on: HCC-2998 colon
KM12 colon = tested on: KM12 colon

SMILES	growth (T-47D breast)	growth (BT-549 breast)	growth (MDA-MB-435 melanoma)	growth (SW-620 colon)	growth (MCF7 breast)	growth (HCT-116 colon)	growth (HCC-2998 colon)	growth (KM12 colon)
O=C(Nc1ccccn1)[C@H](O)[C@@H](O)C(=O)N1CCOCC1	100%	114%	111%	110%	110%	99.3%	116%	108%
COc1cc(C(=O)/C=C/c2c(-c3ccc(F)cc3)nc3ncccn23)cc(OC)c1OC	59.8%	32.5%	11.9%	32.2%	10%	17.7%	44.1%	
COC1(CC[C@@H](C)COC2OC(CO)C(O)C(O)C2O)O[C@H]2C[C@H]3[C@@H]4CC=C5C[C@@H](OC6OC(CO)C(OC7OC(C)C(O)C(O)C7O)C(O)C6OC6OC(C)C(O)C(O)C6O)CC[C@]5(C)[C@H]4CC[C@]3(C)[C@H]2[C@@H]1C (some centres undefined)	-4.7% (active)	-84.2% (active)	-61.3% (active)	-96.4% (active)	-85.5% (active)	-86.1% (active)		
COc1ccc(-c2nc3ncccn3c2/C=C/C(=O)c2cc(OC)c(OC)c(OC)c2)cc1	17.8%	15.6%	15.2%	-1.58% (active)	3.17% (active)	-84.8% (active)	-58.4% (active)	-56.9% (active)
O=C(/C=C/C12c3ccccc3C(c3ccccc31)C1C(=O)N(c3ccccc3)C(=O)C12)c1ccc(Cl)cc1 (centres undefined)	30.4%	16.1%	0.197% (active)	7.56% (active)	18.4%	-18% (active)	-24% (active)	7.23% (active)
CCOC(=O)c1c(C)nc2c(c1N)/C(=C/c1cc(OC)c(OC)c(OC)c1)C(=O)N2c1ccc(OC)cc1	73.2%	46.7%	49.5%	30.9%	14.6%	-0.0724% (active)	95.9%	
O=C(CC1Sc2ccccc2NC1=O)NNc1ccc(F)cc1 (centres undefined)	66.4%	88.6%	31%	106%	84.7%	71.6%	63.7%	77.4%
CCOC(=O)C1=C(C)NC(SCc2nnc(-c3ccc(Cl)cc3)o2)=NC1c1ccc(Cl)cc1Cl (centres undefined)	47.4%	89.7%	69%	66.2%	32%	28.8%	84.5%	63.4%
Cc1cc(Cc2cc(C)cc(C(C)(C)C)c2O)c(O)c(C(C)(C)C)c1	9.69% (active)	74.1%	52.2%	39.8%	12.8%	8.68% (active)	31.6%	29.8%
O=C(NCCOCCOCCOCCNC(=O)c1cc2c(o1)C(=O)c1ccccc1C2=O)NC12CC3CC(CC(C3)C1)C2	9.45% (active)	-84.9% (active)	-95.9% (active)	-8.88% (active)	-63.3% (active)	3.1% (active)	-67.6% (active)	-1.07% (active)
O=C1CSC(c2ccccc2)N1c1ccccc1 (centres undefined)	103%	103%	108%	94.5%	96.6%	99.9%	115%	98.4%
COc1cc(/C=C/C(=O)c2cccc(-n3cc(-c4ccc(Cl)cc4)[nH]c3=O)c2)cc(OC)c1OC	41.1%	86.2%	27.1%	-19.4% (active)	11.9%	-45.7% (active)	75.8%	46%
COc1cccc(CCC2CCCN(c3cc(C)nc(N)n3)C2)c1 (centres undefined)	45.9%	39.1%	0.575% (active)	30.4%	17.8%	7.36% (active)	39.4%	20.5%
CC(C)CCC[C@@H](C)[C@H]1CCC2C3=CCn4c(=O)ccc(=O)n4C3CC[C@@]21C (some centres undefined)	-75.2% (active)	-30.9% (active)	-87.1% (active)	-65.5% (active)	-92.5% (active)	-100% (active)	-93.1% (active)	-97.5% (active)
C=CCOc1cccc(/C=C2\SC(=Nc3ccc(O)cc3)NC2=O)c1	60.9%	-16.3% (active)	-45.2% (active)	23.4%	7.91% (active)	5.94% (active)	10.6%	6.22% (active)
COc1cc(-c2cc(-c3ccc(Nc4nc(Nc5ccccc5)nc(Nc5ccc(Cl)cc5)n4)cc3)nc(N)n2)cc(OC)c1OC	38.4%	71.1%	63.5%	87.2%	35.5%	34.9%	58.2%	52.4%
